Reference: ChEMBL document CHEMBL4513216, “Probing the Open Global Health Chemical Diversity Library for Multistage-Active Starting Points for Next-Generation Antimalarials” (ACS Infect Dis, 2020)
About 8,600 (12%) of roughly 69,000 compounds showed an effect of 50% or more. This is one part of a sample in which strong results are shown more often than they occur.

system: Plasmodium berghei; experiment: Screen against P. berghei liver stage (PbLuc), transformed with Luciferase, at 10uM; format: functional, HepG2; conditions: tested at 10 uM

| SMILES | INHIBITION [%] |
| --- | --- |
| CN(C)c1nccnc1N1CC[C@@]2(O)CCNC[C@H]2C1 | 15.8 |
| CCOc1ccc(N(CC(=O)c2ccccc2)C2=NCCCCC2)cc1 | 68.7 |
| Cc1ccc(CN2CC[C@@H]3[C@H]2CCC(=O)N3Cc2ccncc2)s1 | 68.4 |
| Cc1ccc(CN2CCCC(c3cncc(C)n3)C2)cn1 (stereo not given) | -6.3 |
| Cc1ccnc(NCC2(N(C)C)CCOCC2)n1 | -24 |
| CCn1nc2c(cc1=O)CN(c1ncnc3sccc13)CC2 | 79.9 |
| COc1ccc(COCC(O)CNC(=O)c2cccc(OC)c2)cc1 (stereo not given) | 23.5 |
| Cc1csc2c(C3CCN(CCOc4ccccc4F)CC3)nc(C)n12 | 54 |
| COCCNC(=O)[C@H]1CN(c2nnc(C)s2)C[C@H]2OCC[C@@H]12 | 52.9 |
| Cc1noc(CNC(=O)CN(C)c2nc3ccccc3s2)n1 | -4.01 |
| Cc1noc(C)c1-c1ccc(C2CCCN2C(=O)c2cnn(C)c2)nc1 (stereo not given) | -32.2 |
| Cn1ncc2c1CN(Cc1cccnc1)CC2COCC1CC1 (stereo not given) | 53.5 |
| Cn1cccc1C(=O)NCc1cn2c(n1)CN(Cc1cccnc1)CC2 | 15.8 |
| Cc1nc(CN2Cc3nccn3CC(COCC3CC3)C2)cs1 (stereo not given) | 41.2 |
| Fc1ccc(C2(NCc3ccccc3)CCOCC2)cc1 | 4.48 |
| COCC1CN(Cc2ccoc2)Cc2cn(C)nc21 (stereo not given) | 7.24 |
| CCOCC(=O)N1CCC(C(O)c2ccc(F)cc2)CC1 (stereo not given) | -6.99 |
| c1cc(CNCC2Cn3nncc3CO2)co1 (stereo not given) | -21.7 |
| CCc1noc(C2CCCCN2C(=O)c2cc(C)n(C)n2)n1 (stereo not given) | 52.4 |
| CCCc1nc(N2CCCN(c3ncccn3)CC2)c2cnn(C)c2n1 | 30.9 |
| CCCc1cc(C(=O)N[C@H](C)[C@@H](O)c2ccc(O)cc2)n(C)n1 | 20.3 |
| Cc1cc(F)ccc1C(=O)N1CCN(C)C2(CCC(=O)N(C)CC2)C1 (stereo not given) | 25.8 |
| CNc1cc2c(nn1)CCN(C(=O)c1ccccc1-n1cccn1)C2 | 36.8 |
| N#Cc1ccc(CNCCS(=O)(=O)N2CCc3ccccc32)cc1 | 60.3 |
| CCc1nc(NCCn2cccn2)c2c(n1)c(C)nn2C | 19.3 |
| O=c1[nH]c(NC2CCCC2)nc2nccc(-c3ccco3)c12 | -37.9 |
| Cc1cnn(CC2CCCCN2C(=O)c2ccc(NC3CC3)nc2)c1 (stereo not given) | 42.45 |
| Cc1nccn1C1CCCN(C(=O)CCNc2ncccn2)C1 (stereo not given) | 5.03 |

| SMILES | INHIBITION [%] |
| --- | --- |
| O=C(Cc1cccc(F)c1)NCCNS(=O)(=O)C1CCCC1 | 25.3 |
| Cn1nc(CN2CCOCC2)c2c1CN(Cc1ccsc1)C2 | 8.03 |
| Cc1ccc(N2CCCC(NCc3ccc4c(c3)OCCO4)C2)nn1 (stereo not given) | -19.4 |
| COCCC(=O)N1CCC2(COCc3cnc(N(C)C)nc32)C1 (stereo not given) | 53.2 |
| CC(=O)N1CCOCC2(CCN(Cc3ccc(C)s3)CC2)C1 | 20.2 |
| CC(=O)Nc1nc(C(=O)N2CCCC(n3ccnc3)C2)cs1 (stereo not given) | 31.9 |
| CNc1cc(CNC(=O)c2ccncc2)nc(-c2ccncc2)n1 | 4.08 |
| c1ccc(CN2CC[C@@H]3O[C@@H](COCC4CCOCC4)CC[C@@H]32)nc1 | 22.7 |
| Cc1cccc(N2CCN(C(=O)NC(C)c3nncn3C)CC2)c1 (stereo not given) | -38.2 |
| Nc1ncnc2nc(C3CCN(C(=O)Cc4ccccc4)C3)ccc12 (stereo not given) | 6.3535 |
| CCn1c(C)cc(C(=O)N2CCC(NC(=O)c3cc(C)no3)CC2)c1C | -7.36 |
| CNc1cc(N2CCCC2CNCc2cccs2)ncn1 (stereo not given) | 36.8 |
| Cc1nn(CCO)cc1CN1CCCN(C2CCCC2)CC1 | 12.8 |
| O=C1CCC2(CCN(Cc3nccs3)CC2)N1Cc1ccccc1 | 11.4 |
| Cc1ccc(C2CSCCN2CCS(C)(=O)=O)cc1 (stereo not given) | 34 |
| c1cc(-c2cn[nH]c2)ccc1CN1CCNCC1 | 14.6 |
| CC(=O)Nc1nc(C2CCN(C(C)C)CC2)cs1 | 23.4 |
| CC(C)Cc1nc(-c2ccnc(N3CCNCC3)n2)no1 | 31.2 |
| CCN1CCOCC12CCN(c1cnccn1)CC2 | 32.1 |
| CCS(=O)(=O)CC(=O)Nc1ccccc1N1CCc2ccccc21 | 63.3 |
| COc1ncccc1NC(=O)C1CC(=O)N(Cc2ccccn2)C1 (stereo not given) | -8.69 |
| CC(C)NC(=O)CNC(=O)C12CCC(=O)N1c1cc(Cl)ccc1S2 (stereo not given) | 73.6 |
| Cc1noc(C)c1CN1C[C@@H](NC(=O)N(C)C)[C@H](C(C)C)C1 | -9.29 |
| O=C(O)c1ccnc2c(Br)cccc12 | 9.32 |
| COC[C@@H]1CCC[C@@]12CN(Cc1ccco1)CCO2 | -0.813 |
| Cc1nc(Nc2ccccn2)cc(N2CCN(S(C)(=O)=O)CC2)n1 | 53.2 |
| O=C(Cc1ccsc1)N1CCCC2(COCCN(CC3CC3)C2)C1 (stereo not given) | -14.3 |
